For this test, the system named is PBMC-derived induced microglia-like cells (piMGLC). Kind of test: synaptosome phagocytic index relative to DMSO control (fraction of DMSO); higher = more phagocytosis. Conditions: concentration: 10 uM (2 uM for compounds listed in Table S2); pretreatment time: 24 h; assay time: 3 h.

The structures appear in SMILES notation. Structures can show the parent of a compound that is named as a salt.

Turning to `C[C@H](Cn1cnc2c(N)ncnc21)OCP(=O)(O)O` [Tenofovir], the synaptosome phagocytic index was determined as 0.906.
With `CNCCC(Oc1ccc(C(F)(F)F)cc1)c1ccccc1` (configuration not stated) [Fluoxetine_(hydrochloride)] the figure was 0.69; with `CN1C[C@@H]2[C@H](C1)[C@H]2CN(Cc1ccc(F)c(Cl)c1)C(=O)c1cn(C)cn1`, 0.691; with `NC(=O)c1ccc(I)c([N+](=O)[O-])c1` [Iniparib], 0.96.
With `O=C1CCC(N2C(=O)c3ccccc3C2=O)C(=O)N1` (configuration not stated) [Thalidomide] the figure was 0.811; with `Cn1c(OCC2CCC(C(F)(F)F)CC2)nn2c(C3CCOCC3)ncc2c1=O` (configuration not stated), 0.831.
With `Cn1cc2cc(C(F)(F)c3nnc4ccc(-c5cnn(C6CC6)c5)nn34)c(F)cc2n1` [Bozitinib] the figure was 0.851.
As for `O=C1Nc2ccc(Cl)cc2[C@@](C#CC2CC2)(C(F)(F)F)O1` [Efavirenz], the synaptosome phagocytic index is 0.473.
Turning to `CS(=O)(=O)OCCCCOS(C)(=O)=O` [Busulfan], the synaptosome phagocytic index is 0.829.
With `CC(C)OC(=O)NC1CCN(Cc2cc(Cl)c3cccnc3c2O)CC1` the figure was 0.609; with `Cc1ccc(C(=O)NCCCCCC(=O)Nc2ccccc2N)cc1`, 0.694.
With `O=C(O)Cc1ccccc1Nc1c(Cl)cccc1Cl` [Diclofenac], the synaptosome phagocytic index came to 1.01.
With `CC[C@H](NC(=O)c1c(C)c(-c2ccccc2)nc2ccccc12)c1ccccc1` the figure was 0.907.
In the case of `COc1cc2c(N3CCN(C(=O)Nc4ccc(OC(C)C)cc4)CC3)ncnc2cc1OCCCN1CCCCC1` [Tandutinib_(hydrochloride)], the synaptosome phagocytic index amounted to 0.778.
Turning to `CCN1CCN(C(=O)N[C@@H](C(=O)N[C@@H]2C(=O)N3[C@@H]2SC(C)(C)[C@@H]3C(=O)O)c2ccccc2)C(=O)C1=O` [Piperacillin_(sodium)], the synaptosome phagocytic index came to 1.13.
With `CC(=O)OCC[N+](C)(C)C` [Acetylcholine_(chloride)] the figure was 0.587; with `CC(=O)Nc1cccc(-n2c(=O)n(C3CC3)c(=O)c3c(Nc4ccc(I)cc4F)n(C)c(=O)c(C)c32)c1` [Trametinib], 0.637.
As to `Cc1ccsc1C(=CCCN1CCC[C@@H](C(=O)O)C1)c1sccc1C` [Tiagabine_(hydrochloride)], the synaptosome phagocytic index was found to be 1.28.
With `CC[C@@]1(O)C(=O)OCc2c1cc1n(c2=O)Cc2cc3c(CN(C)C)c(O)ccc3nc2-1` [Topotecan_(Hydrochloride)] the figure was 0.354.
With `NC(=O)N1c2ccccc2CC(=O)c2ccccc21` [Oxcarbazepine] the figure was 0.693.
With `Nc1cc(C(F)(F)F)c(-c2nc(N3CCOCC3)nc(N3CCOCC3)n2)cn1` [Bimiralisib] the figure was 0.518; with `CN(C)CCCN1c2ccccc2CCc2ccccc21` [Imipramine_(hydrochloride)], 0.863.
In the case of `Cc1cc(-c2nncc3c(C(C)(C)C)c(OCc4ncnn4C)nn23)no1`, the synaptosome phagocytic index came out at 0.814.
With `CCN(CC)Cc1ccc2cc(COC(=O)Nc3ccc(C(=O)NO)cc3)ccc2c1` [Givinostat_(hydrochloride_monohydrate)] the figure was 0.482.
With `COc1cccc2c1C(=O)c1c(O)c3c(c(O)c1C2=O)C[C@@](O)(C(=O)CO)C[C@@H]3O[C@H]1C[C@H](N)[C@@H](O)[C@H](C)O1` [Epirubicin_(hydrochloride)], the synaptosome phagocytic index turned out to be 0.904.
As to `N#Cc1cccc(-c2c[nH]c3ncnc(N4CCOCC4)c23)c1`, the synaptosome phagocytic index came out at 0.623.
With `COCc1ccc(-c2ccc(N(C[C@@H](N)[C@@H](C)OC)C(=O)[C@@H]3C[C@H]3c3ccccn3)cc2)cc1` the figure was 0.794; with `Cc1c(N)c(=O)n(-c2ccccc2)n1C` [Ampyrone], 0.708.
Consider `Nc1cc(C(F)(F)F)c(-c2cc(N3CCOCC3)nc(N3CCOCC3)n2)cn1` [Buparlisib_(Hydrochloride)], for which the synaptosome phagocytic index was determined as 0.429.
For the molecule `C#CCN[C@@H]1CCc2ccccc21` [Rasagiline_(mesylate)], the synaptosome phagocytic index is 0.965.
Regarding `CN1CCN(C2=Nc3ccccc3Oc3ccc(Cl)cc32)CC1` [Loxapine], the synaptosome phagocytic index is 0.272.
As to `COc1ccc(OCCN2CCN(C(=O)c3cc4ccccc4[nH]3)CC2)cc1`, the synaptosome phagocytic index is 1.22.
Regarding `CCc1cc2c(cc1-c1cnn(CC(=O)N(C)C)c1)C(C)(C)c1[nH]c3cc(C#N)ccc3c1C2=O`, the synaptosome phagocytic index stood at 0.394.
With `CC(C)c1ccc(CC(=O)N2CCN(c3ccc(C#N)nn3)CC2)cc1` the figure was 0.943.
With `Cc1nc2c([nH]1)-c1ccccc1N(C(=O)c1ccc(NC(=O)c3ccccc3-c3ccccc3)cc1)CC2` [Conivaptan_(hydrochloride)] the figure was 0.827.
With `CC(C)(O)CC(=O)NCCn1ccc2ncnc(Nc3ccc(Oc4cccc(C(F)(F)F)c4)c(Cl)c3)c21` the figure was 1.04; with `NC(=O)c1cn(Cc2c(F)cccc2F)nn1` [Rufinamide], 0.654.

The values above are taken from the supplement of paper PMC12339681.
